Screening results from PubChem BioAssay.
TRHR enhancer – allosterically enhances the human TRH receptor | 0.66% of 360,000 active | P34981 | AID 493056 | TRHR cells, fluo-8 calcium fluorescence, EC20 TRH enhancement | enhancement, % at 2 µM; in the data active = enhancement above about 30%
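Enhancer read-out: after compound pinning and an initial kinetic agonist-mode read, an EC20 of TRH (10 nM final) was injected and fluo-8 calcium signal (Ex 480/Em 530) followed at 1 s/cycle for 100 cycles in TRHR-expressing cells.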
GLP1R cytotox – cytotoxic in the GLP-1 receptor inverse agonist counter-screen | Potency, µM (doses to about 38.3 µM), actives largely listed as inhibitors | HEK293 cAMP-luciferase reporter cells, luminescence, 24 h | 0.13% of 410,000 active;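 note: loss of luciferase light is scored as toxicity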
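Here, cytotoxicity is scored as loss of luminescence. The MLSMR collection was tested on cells seeded in medium containing 10% Nu serum, with a 24 hr compound exposure preceded by 12 hours of culture.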
TRHR ag – agonists of human TRH receptor. P34981. TRHR cells, calcium flux fluo-8, FDSS agonist mode. activation, % at 2 µM. 0.18% of 360,000 active. AID 493084; in the data active = activation above about 30%
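In this calcium-flux screen, cells bearing human TRHR are dye-loaded with fluo-8, baselined for 10 cycles, then exposed to library compounds; positive kinetic calcium responses during the agonist phase mark hits, with TRH as control.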
PTHR1 ag – activates the human parathyroid hormone receptor PTHR1; Q03431; HEK293 GP2 PTHR1 cells, GloSensor cAMP luminescence, 1 h; Potency, µM (highest dose often 115 µM), usual class: activators; 0.075% of 410,000 active; AID 743266; note: nearly all actives have a fitted effect of over 55% in size
Target sequence (Q03431 whole entry, looked up): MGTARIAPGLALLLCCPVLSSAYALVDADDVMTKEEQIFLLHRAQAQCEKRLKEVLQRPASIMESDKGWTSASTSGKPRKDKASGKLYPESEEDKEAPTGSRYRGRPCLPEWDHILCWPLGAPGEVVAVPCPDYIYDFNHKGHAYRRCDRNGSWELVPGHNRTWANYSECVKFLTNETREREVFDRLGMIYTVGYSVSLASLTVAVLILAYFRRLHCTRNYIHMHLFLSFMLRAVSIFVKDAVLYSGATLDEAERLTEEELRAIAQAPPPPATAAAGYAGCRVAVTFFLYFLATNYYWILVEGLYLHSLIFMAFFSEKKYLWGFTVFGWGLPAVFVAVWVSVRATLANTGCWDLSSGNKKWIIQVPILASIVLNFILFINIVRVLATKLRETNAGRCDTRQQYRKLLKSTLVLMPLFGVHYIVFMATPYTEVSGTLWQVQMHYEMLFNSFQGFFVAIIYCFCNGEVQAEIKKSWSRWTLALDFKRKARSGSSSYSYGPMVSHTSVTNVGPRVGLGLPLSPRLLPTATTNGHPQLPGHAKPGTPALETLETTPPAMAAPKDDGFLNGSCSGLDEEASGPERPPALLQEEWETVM
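HEK-293-derived GP2 cells expressing PTHR1 and a GloSensor cAMP reporter, 3,000/well, plated overnight, given luciferin plus IBMX (each 0.5 mM as added) for 1 h at 37 °C, then compound for 1 h at 37 °C. Luminescence was read after 15 min at room temperature.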
GLP1R inv ag – acts as inverse agonist at human GLP-1 receptor; P43220; Potency, µM (top dose mostly 38.3 µM), hits mostly inhibitors; 1.6% of 410,000 active; HEK293 GLP-1R CRE-luciferase, luminescence, 24 h; GLP-1R form is constitutively active; note: nearly all actives have a fitted effect of over 55% in size
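HEK293 cells stably co-expressing constitutively active GLP-1R and a cAMP-responsive luciferase reporter were seeded in DMEM with 10% Nu serum, given compounds after 12 h, and incubated 24 h at 37 deg C. Luminescence was then read.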
GLP-1R agonist – GLP-1 receptor (human) agonism; P43220; HEK293 GLP-1R CRE-luciferase, luminescence, 4-6 h; cells express a hypersensitive GLP-1R form; Potency, µM (highest dose often 45.6 µM), most hits filed as activators; 0.007% of 380,000 active; AID 624172
Numbers stand for hits; . = inactive; ? = inconclusive; / = not tested or not shown. Only some compounds are listed: those with a hit (about 2.4% of all), similar ones and a draw of the others. Unless noted, calls come from the whole dose curve; as a rule, active = well fitted curve in the direction sought with a large enough effect; inconclusive = small, poorly fitted or top-dose-only effect, or another doubt; inactive = no such curve, though single readings can be large; an effect the other way counts as inactive or inconclusive.

SMILES	TRHR enhancer	GLP1R cytotox	TRHR ag	PTHR1 ag	GLP1R inv ag	GLP-1R agonist
CCOC(=O)c1c(NC(=O)Cc2ccccc2)sc2c1CC(C)(C)NC2(C)C	.	.	.	.	?	?
Cc1ccc(NC(=O)CSc2nc(-c3ccco3)cc(C(F)(F)F)n2)cc1C	.	?	.	.	?	.
CCn1cc(C(=O)N2CCN(c3cccc(C)c3C)CC2)c(=O)c2ccc(C)nc21	.	.	.	.	?	.
COc1cc(C(=O)N2CCCCC2c2cc(C(=O)N3CCOCC3)no2)cc(OC)c1C (configuration not stated)	/	.	/	.	.	.
CCCCn1nnnc1C(c1ccccc1)N1CCCN(Cc2ccc(F)cc2)CC1 (configuration not stated)	/	.	/	.	?	.
Cc1c(C2CC(=O)N(c3ccccc3)C2=O)[nH]n(-c2ccccc2)c1=O (configuration not stated)	.	.	.	.	.	.
S=c1[nH]nc(Cc2ccc(Br)cc2)n1/N=C/c1ccc(Cl)cc1	.	.	.	.	?	.
O=C(Cn1cc(SCc2ccc(C(F)(F)F)cc2)c2ccccc21)N1CCCCCC1	.	.	.	.	7.08µM	/
O=C(Nc1cccc(Cl)c1)Nc1cccc(C(=O)O)c1	.	.	.	.	?	.
NCCCn1c(C(=O)c2ccc(Cl)cc2)c2ccc(C(F)(F)F)cc2[n+]1[O-]	.	?	.	.	.	.
O=C(c1cccc(Cl)c1)N(Cc1ccco1)Cc1ccccc1Cl	.	.	.	.	10µM	/
CCOC(=O)c1ccc(NC(=S)N(CCCN2CCN(C)CC2)Cc2cccs2)cc1	.	?	.	.	?	.
O=C(/C=C\Nc1ccc2c(c1)OCO2)c1cccs1	.	.	.	.	2.2µM	.
CC(=O)N1CCN(C(=O)c2cc3ccccc3o2)CC1	.	.	.	.	.	.
O=C(Nc1cc(Cl)cc(Cl)c1)c1cccc(OC(F)F)c1	.	.	.	.	13µM	.
O=C1COc2ccc(C(=O)C[n+]3cccc(O)c3)cc2N1	.	.	.	.	.	.
NC(=S)N/N=C/c1ccc2ccccc2c1	.	3.2µM	.	.	5.6µM	.
Cc1nc2cc(C(=O)NCCC3=CCCCC3)ccc2n1-c1ccc(Br)cc1	.	.	.	.	?	/
Cc1ccc(NC(=O)C(NC2CCCc3ccccc32)c2ccccc2)cc1Cl (configuration not stated)	32	.	.	.	?	.
CCN(CC)S(=O)(=O)c1ccc2c(c1)nc(CCC(=O)Nc1cccc(C(F)(F)F)c1)n2CC	.	.	.	.	10µM	.
COCc1c(C(=O)N2CCN(Cc3c(F)cccc3Cl)CC2)oc2ccccc12	.	.	.	.	10µM	.
O=C(O)C1CCN(S(=O)(=O)c2cccs2)CC1	.	.	.	.	.	.
O=C(CSc1nnc(Nc2ccccc2F)s1)Nc1cccc(S(=O)(=O)N2CCCCC2)c1	.	.	.	.	10µM	.
Cc1cccc(CN(Nc2ccccc2)c2ccccc2)n1	/	.	/	.	10µM	.
CCCCOc1ccc(C(=O)Nc2cccc(C)n2)cc1	.	.	.	.	.	.
